According to PubChem BioAssay AID1159580 (chemical genetic matrix, 2015):
About 2,000 (36%) of roughly 5,500 compounds were called active. Roughly 18% stayed inconclusive and do not appear here. Cut-off read from the data, not from the text of the source: active = normalized growth mostly below about 0.91 (no sharp cut-off); inconclusive = no clear call, values can overlap the other calls; inactive = mostly above about 0.92. The list shows a part of the results.

Experiment: chemical genetic growth profiling, strain panel (AID 1159580);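 note: tested at 20 µM; growth read once vehicle control cultures reached saturation at 30 °C; 1 = growth at the plate median or of vehicle wells; lower values mean less growth of the strain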
Details: S. cerevisiae deletion strains, growth OD

Measured: normalized growth

COc1c2ccoc2c(OC)c2oc(=O)ccc12
active: locus YLR258W, strain gsy2, active compounds read low 0.907 | locus YLR371W, strain rom2, active compounds read low 0.84 | locus YML120C, strain ndi1, active compounds read low 0.901 | locus YNL071W, strain lat1, active compounds read low 0.915 | locus YNL248C, strain rpa49, active compounds read low 0.849 | locus YOR184W, strain ser1, active compounds read low 0.871 | locus YPL078C, strain atp4, active compounds read low 0.882 | locus YPL106C, strain sse1, active compounds read low 0.832
inactive: locus YJR066W, strain TOR1, active compounds read low 0.939 | locus YJR075W, strain HOC1, active compounds read low 0.964 | locus YKL009W, strain mrt4, active compounds read low 0.956 | locus YKL068W, active compounds read low 0.996 | locus YKL085W, strain MDH1 (second series), active compounds read low 0.987 | locus YKL085W, strain MDH1, active compounds read low 0.987 | locus YKL160W, strain elf1, active compounds read low 0.933 | locus YKL190W, strain CNB1, active compounds read low 0.985 | locus YKR001C, strain vps1, active compounds read low 0.905 | locus YKR026C, strain gcn3, active compounds read low 0.99 | locus YKR091W, strain srl3, active compounds read low 0.991 | locus YLL001W, strain dnm1, active compounds read low 0.909 | locus YLL026W, active compounds read low 0.979 | locus YLL041C, strain sdh2, active compounds read low 0.981 | locus YLR027C, strain aat2, active compounds read low 0.975 | locus YLR039C, strain RIC1, active compounds read low 0.964 | locus YLR058C, strain SHM2, active compounds read low 0.959 | locus YLR102C, strain apc9, active compounds read low 0.979 | locus YLR113W, strain HOG1, active compounds read low 1.05 | locus YLR221C, strain rsa3, active compounds read low 0.983 | locus YLR262C, strain YPT6 (second series), active compounds read low 0.969 | locus YLR262C, strain YPT6, active compounds read low 1.05 | locus YLR268W, strain sec22, active compounds read low 0.921 | locus YLR320W, strain mms22, active compounds read low 0.945 | locus YLR330W, strain CHS5, active compounds read low 0.963 | locus YLR342W, strain FKS1, active compounds read low 0.99 | locus YLR357W, strain rsc2, active compounds read low 1.06 | locus YLR370C, strain arc18, active compounds read low 0.988 | locus YLR384C, strain iki3, active compounds read low 0.991 | locus YLR418C, strain cdc73, active compounds read low 0.932 | locus YML016C, strain PPZ1, active compounds read low 0.948 | locus YML032C, strain rad52, active compounds read low 0.951 | locus YML124C, strain tub3, active compounds read low 0.974 | locus YMR058W, strain fet3, active compounds read low 0.921 | locus YMR078C, strain ctf18, active compounds read low 0.969 | locus YMR125W, strain sto1, active compounds read low 0.994 | locus YMR129W, active compounds read low 0.986 | locus YMR205C, strain PFK2, active compounds read low 0.913 | locus YMR223W, strain ubp8, active compounds read low 0.974 | locus YMR231W, strain pep5, active compounds read low 0.991 | locus YMR263W, strain SAP30, active compounds read low 0.973 | locus YMR307W, strain GAS1, active compounds read low 0.956 | locus YNL067W, strain RPL9B, active compounds read low 0.999 | locus YNL128W, strain TEP1, active compounds read low 0.932 | locus YNL153C, strain GIM3, active compounds read low 0.947 | locus YNL183C, strain NPR1, active compounds read low 0.939 | locus YNL209W, strain ssb2, active compounds read low 0.958 | locus YNL233W, strain BNI4, active compounds read low 0.946 | locus YNL250W, strain rad50, active compounds read low 0.988 | locus YNL271C, strain bni1, active compounds read low 0.983 | locus YNL298W, strain CLA4, active compounds read low 0.929 | locus YNL307C, strain MCK1, active compounds read low 0.949 | locus YNL322C, strain KRE1 (second series), active compounds read low 0.986 | locus YNR049C, strain mso1, active compounds read low 0.993 | locus YNR052C, strain pop2, active compounds read low 1 | locus YOL006C, strain TOP1, active compounds read low 0.691 | locus YOL012C, strain htz1 0.85 | locus YOL147C, strain pex11, active compounds read low 0.984 | locus YOR001W, strain rrp6, active compounds read low 0.978 | locus YOR061W, strain CKA2, active compounds read low 0.931 | locus YOR069W, strain VPS5, active compounds read low 0.994 | locus YOR070C, strain gyp1, active compounds read low 0.951 | locus YOR080W, strain dia2, active compounds read low 0.992 | locus YOR083W, strain WHI5, active compounds read low 0.943 | locus YOR106W, strain vam3, active compounds read low 0.875 | locus YOR136W, strain idh2, active compounds read low 0.959 | locus YOR144C, strain elg1, active compounds read low 0.969 | locus YOR231W, strain MKK1, active compounds read low 0.962 | locus YOR265W, strain rbl2, active compounds read low 0.979 | locus YOR270C, strain vph1, active compounds read low 0.815 | locus YOR290C, strain snf2, active compounds read low 0.876 | locus YOR316C, strain cot1, active compounds read low 0.948 | locus YPL051W, strain arl3, active compounds read low 0.928 | locus YPL055C, strain LGE1, active compounds read low 0.868 | locus YPL240C, strain hsp82, active compounds read low 0.939 | locus YPL241C, strain CIN2, active compounds read low 0.993 | locus YPL256C, strain CLN2, active compounds read low 1.08 | locus YPR119W, strain clb2, active compounds read low 0.997 | locus YPR141C, strain kar3, active compounds read low 0.98 | locus YPR163C, strain tif3, active compounds read low 0.948 | locus YPR167C, strain met16, active compounds read low 0.983 | strain wtn01, active compounds read low 0.91
